Compound activity as filed in PubChem BioAssay.
In the library only some 1.8% were active in any assay of this set; here they are far more common.
Fam108B inh: mouse Fam108B serine hydrolase inhibitors, primary screen, counter-screen for RBBP9 inhibitor project, biochemical, fluorescence polarization; recombinant Fam108B, FP-Rh probe fluorescence polarization; inhibition, % at 9.51 µM; hit rate 0.33% among 300,000; AID 1947, 2009;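 active = inhibition above the screen mean inhibition plus 3 SD, computed separately per campaign, cut at about 18% in these data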;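 note: inhibitors lower polarization as less probe binds the enzyme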
PAD4 inh: human PAD4 inhibitors, primary screen, biochemical, fluorescence polarization, 1536-well format; recombinant PAD4, RCA probe fluorescence polarization; hit rate 0.41% among 330,000; inhibition, % at 6.36 µM; Protein-arginine deiminase type-4 (Homo sapiens), Q9UM07;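 active = percent inhibition above a cutoff equal to the mean of all tested compounds plus 3 SD, cut at about 15% in these data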;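 note: 0% = PAD4 with RCA probe and DMSO and 100% = probe without PAD4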
Target sequence (Q9UM07 whole entry, looked up): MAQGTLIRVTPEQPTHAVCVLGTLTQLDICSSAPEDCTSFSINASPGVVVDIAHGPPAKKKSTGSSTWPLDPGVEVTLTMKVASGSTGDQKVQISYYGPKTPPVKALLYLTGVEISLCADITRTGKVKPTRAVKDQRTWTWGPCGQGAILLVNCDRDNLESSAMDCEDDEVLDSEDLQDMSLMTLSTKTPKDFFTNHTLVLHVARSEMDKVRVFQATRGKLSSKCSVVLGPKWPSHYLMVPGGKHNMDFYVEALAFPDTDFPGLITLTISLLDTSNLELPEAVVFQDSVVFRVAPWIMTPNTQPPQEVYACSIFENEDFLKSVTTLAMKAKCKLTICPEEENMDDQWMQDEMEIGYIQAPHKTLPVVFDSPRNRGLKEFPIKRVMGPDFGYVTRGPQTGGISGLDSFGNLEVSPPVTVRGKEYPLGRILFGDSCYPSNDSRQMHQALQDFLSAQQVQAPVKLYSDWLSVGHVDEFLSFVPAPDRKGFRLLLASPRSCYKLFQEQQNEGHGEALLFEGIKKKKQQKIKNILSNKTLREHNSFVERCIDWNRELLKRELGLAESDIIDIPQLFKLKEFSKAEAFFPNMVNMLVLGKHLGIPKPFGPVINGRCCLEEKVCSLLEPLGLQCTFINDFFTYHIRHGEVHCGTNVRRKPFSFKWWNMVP
LYPLA2 counter: LYPLA2 inhibitors, primary screen, counter-screen for PME1 inhibitor project, biochemical, fluorescence polarization, FP-Rh probe ABPP; Acyl-protein thioesterase 2 (Homo sapiens), O95372; recombinant LYPLA2; inhibition, % at 5.9 µM; hit rate 0.38% among 320,000; AID 2177, 2009;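 active = inhibition above the screen-wide mean plus 3 SD, limit set per campaign, cut at about 26% in these data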;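 note: 0% = LYPLA2 with DMSO and 100% = wells lacking LYPLA2 enzyme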
GSTO1 counter: inhibitors of recombinant GSTO1, primary screen, counter-screen for RBBP9 inhibitor project, biochemical, fluorescence polarization. Glutathione S-transferase omega-1 (Homo sapiens), P78417. inhibition, % at 5.96 µM. activity-based probe fluorescence polarization. hit rate 1.1% among 300,000;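 active = inhibition above the campaign mean inhibition plus 3 SD, cut at about 35% in these data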;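 note: 0% = GSTO1-1 with DMSO and 100% = wells lacking GSTO1-1 enzyme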
PME-1 inh: PME-1 inhibitors via competitive probe labeling, primary screen, biochemical, fluorescence polarization, FP-Rh probe, HTS; Protein phosphatase methylesterase 1 (Homo sapiens), Q9Y570; recombinant PME-1; inhibition, % at 5.9 µM; hit rate 0.53% among 320,000;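 active = inhibition above the campaign mean of all compounds plus 3 SD, cut at about 26% in these data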;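 note: competitive labeling of PME-1 active site by serine hydrolase directed probe; 0% = PME-1 with DMSO and 100% = wells lacking PME-1 enzyme; inhibitors block probe labeling so polarization falls and inhibition rises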
LYPLA1 counter: LYPLA1 inhibitors, primary screen, counter-screen for PME1 inhibitor project, biochemical, fluorescence polarization, FP-Rh probe ABPP | recombinant LYPLA1 | hit rate 0.16% among 320,000 | inhibition, % at 5.9 µM | AID 2174, 2009;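 active = inhibition above the mean of all tested compounds plus 3 SD, set per campaign, cut at about 14% in these data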;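 note: inhibitors block serine hydrolase probe labeling of LYPLA1 so polarization falls; 0% = enzyme with DMSO and 100% = wells lacking LYPLA1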
GSTO1 inh conf: GSTO1 inhibitor hit confirmation, counter-screen for RBBP9 inhibitor project, biochemical, fluorescence polarization, triplicate; shares compounds with GSTO1 counter; recombinant GSTO1, probe fluorescence polarization; inhibition, % at 5.96 µM; hit rate 54% among 2,400; AID 2176, 2009;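 active = inhibition above the primary screen's cutoff, its mean inhibition plus 3 SD, cut at about 35% in these data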;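 note: loss of polarization as inhibitors block binding of rhodamine sulfonate ester activity probe; 0% = GSTO1 with DMSO and 100% = wells lacking GSTO1 enzyme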
GSTO1 recomb ABPP: inhibitors of purified human GSTO1, late-stage follow-up, biochemical, gel ABPP, SE-Rh probe, percent inhibition | inhibition, % at 1 µM | AID 463110, 2010 | shares compounds with GSTO1 counter | hit rate 30% among 130 | recombinant GSTO1, gel ABPP SE-Rh probe fluorescence;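 active = inhibition of the enzyme GSTO1 above about 75%, limit read from the data; inactive = inhibition below that limit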
The depositor's hits bear a star; / = no result given.

SMILES	Fam108B inh	PAD4 inh	LYPLA2 counter	GSTO1 counter	PME-1 inh	LYPLA1 counter	GSTO1 inh conf	others
Cc1cc(=O)oc2cc(NC(=O)c3cccc(S(=O)(=O)N(C)C)c3)ccc12	-7.9	-0.6	-0.2	-1.5	-2.5	-0.5	/
CCCCn1c(N)c(N(CC(C)C)C(=O)COC(=O)Cc2c(C)nc3ccccc3c2C)c(=O)[nH]c1=O	1.2	1.5	4.3	0.2	0.6	5.3	/
O=C(N/N=C/c1ccc([N+](=O)[O-])o1)c1ccc(NS(=O)(=O)c2cccs2)cc1	18.1	-0.3	-1.3	55.0*	-4.1	-8.6	19.4
CC1CC(NC(=O)C2(C)CC2(Cl)Cl)CC(C)(C)C1 (configuration not stated)	-2.9	-0.4	-6.8	6.8	6.3	-4.2	/
COc1ccc2c3c(cccc13)N(C)N=C2C	3.4	10.3	0.0	70.0*	7.2	-0.7	64.0*
CC1(CCC(=O)N2CCCC(Nc3ccc(F)cc3)C2)CC1 (configuration not stated)	0.5	-1.7	0.5	1.3	-0.7	-1.9	/
N#Cc1ccccc1S(=O)(=O)N1CCNS(=O)(=O)c2ccccc21	/	0.6	/	/	/	/	/
Cc1c(NC(=S)NC(=O)c2cc3ccccc3o2)c(=O)n(-c2ccccc2)n1C	-0.5	4.1	-3.3	-0.4	-4.8	4.0	/
Nc1nc(-c2c[nH]c3ccccc23)cs1	-3.9	-71.1	-13.1	-5.0	-2.0	-8.4	/
CN(C)/C=C(\C#N)C(=O)N/N=C(\CC(=O)C(F)(F)F)c1ccco1	3.8	-1.0	3.9	3.0	2.7	-3.0	/
O=C(COC(=O)CSc1ccc(F)cc1)NC1CCCCCC1	/	5.2	-0.3	/	-6.7	3.5	/
COCCNC(=O)NC(=O)CN1C(=O)NC(Cc2c[nH]c3ccccc23)C1=O (configuration not stated)	2.0	-7.9	2.8	7.1	0.6	3.4	/
NS(=O)(=O)c1cccc(NC(=O)c2ccc(S(=O)(=O)N3CCCCCC3)cc2)c1	/	2.3	/	/	/	/	/
COc1ccc(N(C(=O)CCl)C(C(=O)NCCc2ccccc2)c2cccs2)cc1Cl (configuration not stated)	-3.3	9.8	1.7	89.2*	1.9	2.6	90.5*	GSTO1 recomb ABPP=92.0*
COc1ccccc1C(=O)NCCC(=O)NCCc1ccccc1	-2.2	2.5	6.0	0.4	-4.6	0.1	/
N#CC(C#N)=c1ccc2c(c1)NC1(CCCCC1)N=2	0.8	4.5	-5.6	68.0*	-6.4	-1.8	49.5*
CCOC(=O)C1CCCN(C2=C(NS(=O)(=O)c3ccc(Br)cc3)C(=O)c3ccccc3C2=O)C1 (configuration not stated)	5.6	-9.8	-2.5	42.8*	15.2	0.8	11.1
ClC(Cl)(Cl)c1nc2ccccc2n2nncc12	2.3	3.6	6.3	64.4*	-3.3	1.8	51.7*
Cc1cccc(C2c3[nH]c4ccccc4c3CCN2C(=O)c2cc(CC(C)C)[nH]c(=O)n2)n1 (configuration not stated)	-3.4	-3.1	1.0	14.3	-2.0	3.0	/
CC1=NN(c2cccc(F)c2)C(=O)/C1=C/c1ccc(N(C)C)cc1	1.7	-2.5	5.2	3.8	3.8	0.4	/
CCOC(=O)c1c(NC(=O)CCl)sc(CN(C)C)c1-c1ccccc1	-0.9	5.7	-0.5	76.5*	-1.2	0.7	90.7*
COc1ccc(O)c(C(=O)C2c3ccccc3C(=O)N2c2ccc(C)cc2)c1 (configuration not stated)	-7.3	-4.0	-10.1	62.4*	-9.0	-6.0	1.1
Cc1cc(C)c(NC(=O)CSc2nc3ncc(Br)cc3[nH]2)c(Cl)c1	-7.0	4.6	-1.1	21.8	-3.3	-2.6	/
CC(C)NC1=C(Cl)C(=O)c2ccccc2C1=O	3.4	-14.7	-0.3	64.9*	-0.4	1.8	13.6
O=C(CCl)Nc1cc(S(=O)(=O)N2CCCCCC2)ccc1Cl	5.1	4.9	5.1	95.9*	12.3	1.8	95.9*
SMILES	Fam108B inh	PAD4 inh	LYPLA2 counter	GSTO1 counter	PME-1 inh	LYPLA1 counter	GSTO1 inh conf	others
CCC(C(=O)NC1CCCC1)N(Cc1ccco1)C(=O)CNS(=O)(=O)c1ccccc1 (configuration not stated)	1.9	-5.3	3.1	-5.3	-1.4	1.9	/
CC(C)c1ccc(OCC(=O)NCc2ccccc2)cc1	-1.4	-2.0	-1.6	-8.3	2.8	0.2	/
CC1=C(C#N)C(=O)N(C2CCS(=O)(=O)C2)C(=O)/C1=C\c1ccco1 (configuration not stated)	64.6*	9.1	0.9	87.3*	-19.9	-9.5	72.7*
CC1=CC(C)(C)N(C(=O)CCl)c2ccccc21	-2.3	3.6	-4.2	65.1*	-10.9	3.0	57.9*	GSTO1 recomb ABPP=31.0
CC(C)CN1C(=O)NC2(CCCc3ccccc32)C1=O (configuration not stated)	-0.2	-2.7	-2.2	1.6	0.1	0.0	/
Cn1c2ccccc2c2cc(/C=N/NC(=O)c3ccccc3F)ccc21	-1.1	-10.2	-12.4	-13.3	4.8	-9.4	/
N/C(CSc1ccc(Cl)cc1)=N\S(=O)(=O)c1ccc(Cl)cc1	1.7	0.2	4.7	14.5	4.1	2.9	/
CC(C)(C)N1C(=O)c2ccc(C(=O)O)cc2C1=O	9.5	0.7	3.2	1.8	-0.1	0.1	/
N#CC1=C(N)Oc2n[nH]c(-c3cccnc3)c2C1c1ccc([N+](=O)[O-])o1 (configuration not stated)	4.4	-13.8	-4.0	42.4*	1.2	-4.3	26.3
CN1CCC(NC(=O)c2cccc(Oc3ccccc3)c2)CC1	2.7	-1.5	2.5	63.5*	2.5	3.7	5.9
O=C(O)c1ccc2cccc(O)c2n1	2.5	-0.9	-0.6	39.2*	-2.6	-1.9	22.2
